Screens as filed in PubChem BioAssay.
Only some compounds are listed: those with a hit (about 19% of all), similar ones and a draw of the others.
HT1080NT lethal: kills 2HG-producing HT-1080-NT fibrosarcoma cells; HT-1080-NT fibrosarcoma viability, CellTiter-Glo ATP luminescence, 48 h; Potency, µM (doses to about 46.1 µM), for inactives: top-dose activity, negative = less viability, hits mostly cytotoxic; actives 1.6% (n = 360,000);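 further: NT is the 2HG producing partner of a matched IDH1 knockdown line; potency means the concentration at half of the fitted maximal effect; 0% = DMSO-treated cells and -100% = media-only wells without cells; nearly all actives have a fitted effect of over 55% in size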
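HT-1080-NT fibrosarcoma cells (2HG-overproducing), 750 cells/well in RPMI with 5% FBS, dosed after 2 h and incubated 48 h at 37C. CellTiter-Glo luminescence normalized to DMSO and no-cell wells; concentration-response curves fitted and classed.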
HT1080 IDH1KD tx: HT-1080 IDH1 knockdown cell toxicity (counter line); actives 2% (n = 360,000); Potency, µM (highest dose often 46.1 µM), for inactives: top-dose activity, negative = toxicity, actives largely listed as cytotoxic; AID 686971; HT-1080 IDH1 knockdown viability, ATP luminescence, 48 h;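 further: potency means the concentration at half of the fitted maximal effect; 0% = DMSO wells and -100% = cell-free medium wells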
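Cytotoxicity counter-line: IDH1KD HT-1080, 48 h, CellTiter-Glo. Curves classed by r2, magnitude and activity.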
TDP1 cell CPT: growth inhibition of DT40 Tdp1-/-;hTDP1 cells with camptothecin (screen for TDP1 inhibitors) | chicken DT40 Tdp1-/-;hTDP1 cells + 20 nM CPT, ATP luminescence, 48 h | Potency, µM (titrated, usually from 46.2 µM), for inactives: at the top dose activity change, negative = growth inhibition, hits mostly inhibitors | actives 12% (n = 420,000) | AID 686979; further: potency means the concentration at half of the fitted maximal effect; nearly all actives have a fitted effect of over 55% in size
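Chicken DT40 Tdp1-/- cells stably complemented with human TDP1 were seeded at 400 cells/well in medium containing 20 nM camptothecin, exposed to pin-transferred compounds, and grown at 37 °C for at least 48 hr. Viability was read as ATP luminescence.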
TDP1 cell noCPT: qHTS for Inhibitors of human tyrosyl-DNA phosphodiesterase 1 (TDP1): qHTS in cells in absence of CPT; DT40 Tdp1-/- hTDP1 cells, no CPT, ATP luminescence, 48 h; Potency, µM (highest dose often 46.2 µM), without a hit: top-dose activity change, negative = growth inhibition, most hits filed as inhibitors; actives 15% (n = 420,000); further: potency means the concentration at half of the fitted maximal effect; nearly all actives have a fitted effect of over 55% in size
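Seeded 400 DT40-hTDP1 cells/well (vehicle DMSO, no 20 nM CPT); pinned compounds; ≥48 hr at 37 °C; CellTiter-Glo luminescence as viability measure.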
IL-1B inflam inh: inhibitors of inflammasome signaling (IL-1 beta secretion) | THP-1 LPS/ATP IL-1B secretion, AlphaLISA, 16 h; active compounds read low | actives 4.7% (n = 360,000) | activity change, % at 57.5 µM | AID 743279; in the data active means activity change below about -50%; inconclusive means mostly about -30% to -49%
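THP-1 cells pretreated 1 hr with compounds (up to 57.5 uM final), then stimulated with LPS (250 ng/mL final) plus ATP (1.25 mM final); secreted IL-1B measured by AlphaLISA after 16 hr, decreased signal indicating inhibition.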
Starred values were filed as active, the others as inactive; ? = inconclusive; . = not tested or not shown; ! = not active in a repeat; [ ] = another dose, or the depositor's remark. Unless noted, the call rests on the fitted dose curve; in most records, active means well fitted curve in the direction sought with a large enough effect; inconclusive means small, poorly fitted or top-dose-only effect, or another doubt; inactive means no such curve, though single readings can be large; an effect the other way counts as inactive or inconclusive. Unless noted, on the % scale 0 is the no-effect control and ±100 the full control effect.

SMILES	HT1080NT lethal	HT1080 IDH1KD tx	TDP1 cell CPT	TDP1 cell noCPT	IL-1B inflam inh
CCN(c1ccccc1)S(=O)(=O)c1ccc(NC(=O)c2cc(=O)c3cc(C)c(C)cc3o2)cc1	.	.	-0.8%	-6.8%	.
CCn1c(=O)n(CC)c2cc(N3CCCC3)c(NC(=O)c3ccccc3F)cc21	-1.7%	0.8%	18.4µM*	11.6µM*	?
COc1ccc(OC)c(CNC(=O)C(C)n2c(C)c3cnn(-c4ccccc4)c(=O)c3c2C)c1 (configuration not stated)	.	.	?	11.6µM*	.
CCn1c(SCc2cccc(Br)c2)nnc1-c1nonc1NC(C)=O	.	.	18.4µM*	23.1µM*	.
CCOC(=O)C(=O)C1=CN(Cc2ccccc2)C=C(C#N)C1	18.0%	-0.1%	-0.2%	-3.9%	-0.4
CCCCCn1c(NCc2ccccc2OC)nc2ccccc21	.	.	?	20.6µM*	.
CN(C)CCCNC(=O)C[C@H]1C[C@H](C(=O)N2CCCCC2)[C@@]2(C)c3[nH]c4cc(-c5ccco5)ccc4c3CCN2C1=O	?	-19.0%	?	?	0.0
Cc1cccc(N2CCN(C(=O)c3cnn(-c4ccccc4Cl)c3C3CCN(C(=O)OC(C)(C)C)CC3)CC2C)c1 (configuration not stated)	.	.	?	13µM*	.
Cc1nn(-c2ccccc2)c2[nH]c(=O)c(CNCCN3CCOCC3)cc12	12.8%	14.2%	0.7%	3.0%	9.0
CN(c1cc(Cl)c2c(c1)OCO2)c1cc2c(c3c1ccn3C)C1CCC2C1 (configuration not stated)	5.4%	9.7%	?	20.6µM*	51.8
Cc1onc(-c2ccccc2)c1C(=O)N1CCCC(C)(C(=O)NS(=O)(=O)C2CC2)C1 (configuration not stated)	4.5%	23.1%	?	?	10.2
Cc1onc(-c2ccccc2Cl)c1C(=O)NCc1nc(-c2ccccc2)no1	-6.0%	-8.2%	9.2µM*	9.2µM*	-11.6
COc1ccccc1-c1nc2cc(C(=O)NC[C@H]3CCc4ccccc4O3)cc(NC(C)=O)c2n1C	.	.	-5.9%	-19.1%	.
O=C(CCS(=O)(=O)c1ccccc1)Nc1nc(-c2ccccn2)cs1	-9.7%	-6.9%	18.4µM*	13µM*	-7.1
CC1=C(C(=O)Nc2ccc(C(=O)N3CCN(c4cccc(Cl)c4)CC3)cc2)SCCO1	-0.6%	-0.9%	?	-22.1%	?
O=C(COc1ccc2oc3c(c2c1)CCCC3)Nc1cccc(Br)c1	.	.	?	20.6µM*	.
Cc1ccnc(NC(=O)COc2ccc3oc4c(c3c2)CCCC4)c1	-13.5%	-26.2%	?	11.6µM*	-28.9
CCN1C(=O)[C@H]2[C@@H](c3ccc(Cl)cc3)N3C(=O)CN(CCOC)C(=O)[C@@]3(Cc3ccccc3)[C@H]2C1=O	2.9%	0.1%	-12.8%	-5.6%	13.4
O=C(c1ccco1)N1CCN(C2CN(Cc3ccc(F)cc3)S(=O)(=O)C2)CC1 (configuration not stated)	19.7%	11.8%	-27.7%	1.1%	-8.3
NS(=O)(=O)c1cccc(NC(=O)c2cccs2)c1	7.3%	27.4%	20.6µM*	?	-6.6
Cc1cccnc1NCc1ccc(O)c2ncccc12	?	?	4.61µM*	5.8µM*	100.4
COc1ccc(CN(C)C(=O)[C@H]2O[C@@H](n3ccc(=O)[nH]c3=O)[C@H](O)[C@@H]2O)cc1OC	28.1%	2.1%	19.3%	-5.1%	-24.0
C#Cc1ccc(CN2CCN(CCCc3ccccc3)C(CCO)C2)cc1 (configuration not stated)	-1.1%	-15.4%	-14.5%	?	-55.0*
CN(C)CCCNC(=O)C1(O)c2cc(Br)ccc2NC(=O)N1c1c(F)cccc1F (configuration not stated)	15.1%	15.6%	2.8%	-1.0%	8.6
CN(C(=O)c1cccc(NC(=O)Cc2ccc(NC(=O)C3CCN(C(=O)C4CCC4)CC3)cc2)c1)C1CC1	7.8%	5.8%	0.3%	-1.9%	12.3
SMILES	HT1080NT lethal	HT1080 IDH1KD tx	TDP1 cell CPT	TDP1 cell noCPT	IL-1B inflam inh
CCC(=O)N1CCc2cc(OC)c(OC)cc2C1COc1ccc2c(C)cc(=O)oc2c1 (configuration not stated)	.	.	-4.1%	-26.4%	.
c1ccc2c(c1)[nH]c1c(N3CCOCC3)ncnc12	-20.7%	-22.6%	16.4µM*	12.6µM*	-17.0
Cc1ccc(-c2nc3c4ccccc4n(Cc4cccc(Cl)c4)c(=O)n3n2)cc1	.	.	-11.0%	?	.
C=CCOC(=O)C1=C(C)NC(C)=C(C(=O)OCC=C)C1/C=C/c1ccccc1	?	18.4µM*	?	?	-68.8*
COc1ccccc1NC(C)=O	7.3%	8.9%	-1.2%	-1.7%	30.8
CCOC(=O)c1sc2nc(C)nc(N3CCN(c4ncccn4)CC3)c2c1C	7.4%	-0.6%	?	14.6µM*	-3.0
Cc1ccc(S(=O)(=O)Nc2ccccc2CNc2ccc(Br)cn2)cc1	-16.1%	-24.2%	?	29.1µM*	-6.9
COc1ccc(C(CNC(=O)CN2C(=O)NC(C)(c3ccc4ccccc4c3)C2=O)N2CCCC2)cc1 (configuration not stated)	-28.6%	0.0%	?	?	?
CC(C)CC[n+]1ccn(-c2nc3ccccc3nc2[N-]S(=O)(=O)c2ccc(Cl)cc2)c1	-4.4%	1.0%	4.5%	?	-1.7
CCOC(=O)N1CCN(C(=O)COC(=O)COc2c(C)cc(C)cc2C)CC1	-1.9%	5.5%	5.6%	-2.3%	4.9
CC1(Cc2ccc(Cl)c(Cl)c2)C(=O)Nc2ccc(S(=O)(=O)NC3CCCCC3)cc21 (configuration not stated)	?	?	?	?	-17.4
C=C1SC(Nc2c(C)cccc2C)=NC12CCCCC2	-17.4%	-10.9%	?	?	.
CCn1cc(C(=O)NCc2ccccc2)c(=O)c2cc(F)c(N3CCN(C(=O)c4ccco4)CC3)cc21	20.6µM*	?	10.3µM*	9.2µM*	-63.7*
CC(=O)c1ccc(OCC(=O)N2CCCC2c2ccc3c(c2)OCCCO3)cc1 (configuration not stated)	4.5%	11.7%	4.2%	-15.5%	5.6
CN(CC(=O)NCc1ccccc1Cl)CC(=O)Nc1cccc(F)c1	-3.1%	0.9%	-29.5%	?	9.9
Cc1ccc(NC2=NC(c3ccc(F)cc3)n3c(nc(C)cc3=O)N2)cc1 (configuration not stated)	3.1%	4.9%	4.0%	-9.0%	-7.0
COc1cc2c(cc1OC)C(COc1ccc3c(C)cc(=O)oc3c1)N(C(=O)C(C)C)CC2 (configuration not stated)	.	.	?	13µM*	.
Cc1ccc(-c2cc(C(=O)N3CCN(c4ncccn4)CC3)c3ccccc3n2)cc1	?	?	?	16.4µM*	-17.1
COc1cc(OC)c(NC(=O)c2cc(C)nc3c2c(C)nn3-c2ccc(C)cc2)cc1Cl	.	.	-25.7%	-29.1%	.
CCN1CCN(CCCNC(=O)Cn2nc(C)n3c(cc4c(OC)cccc43)c2=O)CC1	.	.	2.0%	-3.8%	.
